TDP1 cell CPT: DT40-hTDP1 cell growth loss with CPT; chicken DT40 Tdp1-/-;hTDP1 cells + 20 nM CPT, ATP luminescence, 48 h; Potency, µM (titrated, usually from 46.2 µM), for inactives: at the highest dose activity change, negative = growth inhibition, actives largely listed as inhibitors; hit rate 12% among 420,000; further: nearly all actives have a fitted effect of over 55% in size
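Chicken DT40 Tdp1-/- cells stably complemented with human TDP1 were seeded at 400 cells/well in medium containing 20 nM camptothecin, exposed to pin-transferred compounds, and grown at 37 °C for at least 48 hr. Viability was read as ATP luminescence.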
KB-3-1 cytotox: kills parental KB-3-1 adenocarcinoma cells; KB-3-1 viability, CellTiter-Glo ATP luminescence, 72 h; Potency, µM (series often up to 46.1 µM), most hits filed as cytotoxic; hit rate 1.4% among 400,000; further: nearly all actives have a fitted effect of over 60% in size
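Multi-concentration cytotoxicity screen in KB-3-1 cells grown in DMEM lacking phenol red with 10% FBS. After 72 h at 37 °C with compound, ATP-dependent luminescence was recorded.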
KB-V1 MDR tox: KB-V1 MDR subline cytotoxicity; Potency, µM (series often up to 46.1 µM), usual class: cytotoxic; KB-V1 MDR cells viability, CellTiter-Glo, 72 h; hit rate 3.4% among 400,000; AID 1347076; further: nearly all actives have a fitted effect of over 60% in size
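Potencies derive from concentration-effect curves fitted to normalized luminescence (CellTiter-Glo) of KB-V1 cells treated for 72 h at 37 degrees C in phenol-red-free DMEM containing 10% FBS.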
HT1080-NT tox: kills 2HG-producing HT-1080-NT fibrosarcoma cells; HT-1080-NT fibrosarcoma viability, CellTiter-Glo ATP luminescence, 48 h; Potency, µM (top dose mostly 46.1 µM), for the others: at the highest dose activity, negative = less viability, actives largely listed as cytotoxic; hit rate 1.6% among 360,000; AID 686970;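 further: NT is the 2HG producing partner of a matched IDH1 knockdown line; 0% = DMSO-treated cells and -100% = media-only wells without cells; nearly all actives have a fitted effect of over 55% in size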
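Viability of the 2HG-overproducing fibrosarcoma line after 48 hours of compound exposure at 37 degrees C was determined by luminescence with CellTiter-Glo, and concentration-effect curves were then fitted and categorized.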
DT40 TDP1 no CPT: qHTS for Inhibitors of human tyrosyl-DNA phosphodiesterase 1 (TDP1): qHTS in cells in absence of CPT. AID 686978, 2013. DT40 Tdp1-/- hTDP1 cells, no CPT, ATP luminescence, 48 h. Potency, µM (doses to about 46.2 µM), without a hit: at the highest dose activity change, negative = growth inhibition, most hits filed as inhibitors. hit rate 15% among 420,000; further: nearly all actives have a fitted effect of over 55% in size
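Seeded 400 DT40-hTDP1 cells/well (vehicle DMSO, no 20 nM CPT); pinned compounds; ≥48 hr at 37 °C; CellTiter-Glo luminescence as viability measure.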
HT1080 IDH1KD tx: HT-1080 IDH1 knockdown cell toxicity (counter line); HT-1080 IDH1 knockdown viability, ATP luminescence, 48 h; Potency, µM (highest dose often 46.1 µM), without a hit: top-dose activity, negative = toxicity, actives largely listed as cytotoxic; hit rate 2% among 360,000; AID 686971;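 further: 0% = DMSO wells and -100% = cell-free medium wells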
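Using the IDH1-knockdown HT-1080 line run in the same batch and compound series as the NT line, viability after 48 h at 37 °C was determined by CellTiter-Glo luminescence and expressed as % activity.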
An asterisk follows results filed as active; i = inactive; ? = inconclusive; . = no result shown; ! = not active in a repeat; [ ] = remark or other dose. An excerpt weighted towards active compounds, which were near 19% of everything screened. The call rests on the fitted dose curve; in most records, active means well fitted curve in the direction sought with a large enough effect; inconclusive means small, poorly fitted or top-dose-only effect, or another doubt; inactive means no such curve, though single readings can be large; an effect the other way counts as inactive or inconclusive. Unless noted, on the % scale 0 is the no-effect control and ±100 the full control effect; potency means the concentration at half of the fitted maximal effect.

SMILES | TDP1 cell CPT | KB-3-1 cytotox | KB-V1 MDR tox | HT1080-NT tox | DT40 TDP1 no CPT | HT1080 IDH1KD tx
COc1ccc(CN(C)C(=O)c2oc3ccccc3c2CSC)cc1F | 23µM* | i | ? | -16% | 21µM* | -27%
O=C(N/N=C/c1ccccc1OC(=O)c1ccc2c(c1)OCO2)c1ccccc1 | 4.1µM* | i | i | -2% | 4.1µM* | -19%
O=C(NCc1ccccc1Cl)C1CCCN(C(=O)Nc2ccc(F)cc2)C1 (configuration not stated) | ? | i | i | -8% | -29% | -17%
CN(Cc1ccccc1)C(=O)c1ccc(NC(=O)Cc2ccc(NC(=O)C3CCCN(S(=O)(=O)c4cccc([N+](=O)[O-])c4)C3)cc2)cc1 (configuration not stated) | ? | i | i | -1% | ? | -7%
Cc1ccc(NCCN(C)C)c2c(=O)c3cc(O)ccc3sc12 | 0.15µM* | ? | 12µM* | ? | 0.18µM* | ?
O=C(c1ccco1)n1nc(-c2ccccc2)nc1NCc1ccc(F)cc1 | . | i | i | . | . | .
CC(C)CCNC(=O)C1CCC(Cn2c(=O)c3sccc3n(CC(=O)NC(C)C)c2=O)CC1 (configuration not stated) | -4% | i | i | . | ? | .
CCOCCCNCc1cc(Cl)cc(Cl)c1OCC | -24% | i | ? | 30% | -29% | -3%
Cc1nn(-c2ccccc2)c2nc(C3CC3)cc(C(=O)NCc3ccccc3Cl)c12 | ? | . | . | . | 23µM* | .
CN(C)CCNC(=O)c1ccccc1-c1cc2ccccc2c(=O)o1 | 5% | i | i | 2% | 6% | 9%
Cc1ccc(S(=O)(=O)c2nc(S(C)(=O)=O)sc2N(C)Cc2ccccc2)cc1 | ? | i | i | . | 21µM* | .
CCCN(CCC)Cc1cc(=O)oc2cc(C)c(Cl)cc12 | ? | i | i | -1% | ? | 3%
COCCn1c(CNC(=O)c2cccc(C)c2)nc2cccnc21 | -18% | . | . | . | 6% | .
O=C(NNC(=O)c1ccccc1Br)c1ccncc1 | -12% | i | ? | 11% | 24% | 11%
CCN(CC)C(=O)Cn1cc(SCC(=O)Nc2ccccc2C)c2ccccc21 | -7% | i | i | . | -9% | .
Cc1ccc(CNC(=O)C2CC(c3cccc(F)c3)=NO2)cc1 (configuration not stated) | 0% | i | ? | 13% | -12% | 6%
C/C(=N\N1C(=O)c2ccccc2NC1c1ccco1)c1ccccc1O (configuration not stated) | -87% | ? | ? | ? | 12µM* | ?
Cc1cccc(NC(=O)c2ccc3[nH]c(C)cc(=O)c3c2)c1 | -2% | i | i | . | -21% | .
O=S(=O)(c1ccccc1)c1cnc(-c2ccccc2)nc1N1CCCCC1 | ? | i | i | -2% | ? | -16%
CC(C)(C)c1ccc(C(=O)N2CCC2(C)C(=O)NS(=O)(=O)c2ccc(C#N)cc2)cc1 (configuration not stated) | -8% | i | i | 22% | 3% | 4%
Cc1ccccc1C(=O)Nc1cccc(-c2ccc(N3CCOCC3)nn2)c1 | ? | ? | ? | 9% | ? | 15%
CN(C)S(=O)(=O)c1ccc(NCC2COc3ccccc3O2)c([N+](=O)[O-])c1 (configuration not stated) | 16µM* | i | ? | -14% | 23µM* | -10%
Cc1[nH]c2ccccc2c1/C=C/c1cc[n+](C)cc1 | 0.65µM* | 10µM* | i | -23% | 0.92µM* | -7%
Cc1ccc(C(NC(=O)C2CCN(Cc3ccc(Cl)c(Cl)c3)CC2)c2ccccn2)cc1 (configuration not stated) | ? | ? | ? | ? | 1.3µM* | ?
Cc1cccc(N2C(=O)N3[C@@H]4c5ccccc5OC[C@@H]4[C@@H](c4ccccc4)[C@@]3(C)C2=O)c1 | ? | i | i | 4% | ? | 4%
SMILES | TDP1 cell CPT | KB-3-1 cytotox | KB-V1 MDR tox | HT1080-NT tox | DT40 TDP1 no CPT | HT1080 IDH1KD tx
CCc1cccc(C)c1NC(=O)CSc1nc2c(c(=O)[nH]1)CCC2 | -22% | i | i | . | -17% | .
CCCCCCN1C[C@H](n2cc(C3CC3)nn2)[C@@H](O)C[C@@H]1c1ccc(C)cc1 | 21µM* | i | i | ? | 12µM* | ?
COCCNC(=O)CSc1nc2ccccc2c(=O)n1CCC(=O)N1CCN(c2ccccc2)CC1 | -1% | i | ? | 3% | -19% | 1%
COc1cccc(-n2nnnc2SCC(=O)Nc2ccccc2OC)c1 | -18% | i | i | 7% | -14% | 1%
COc1cccc(-n2c(SCC(=O)NCCC3=CCCCC3)nc3n[nH]c(C)c3c2=N)c1 | 16µM* | i | 13µM* | -14% | 15µM* | -24%
CC(C)C[C@H]1CN([C@@H](Cc2ccc(O)cc2)CN2CCC[C@H]2CN2C(=O)C(=O)NC[C@@H]2Cc2ccccc2)C(=O)C(=O)N1CC1CCCCCC1 | ? | i | i | -2% | ? | -6%
COc1ccccc1C(=O)N/C(=C\c1cn(S(=O)(=O)N(C)C)c2ccccc12)C(=O)N1CCN(C)CC1 | 26µM* | i | i | -2% | ? | 0%
CCOc1ccc(C(=O)NCC(c2ccco2)S(=O)(=O)c2ccc(C)cc2)cc1 (configuration not stated) | ? | i | i | . | ? | .
COc1ccccc1NC(=O)CSc1n[nH]c(-c2ccccn2)n1 | ? | ? | ? | -9% | 15µM* | -27%
CNc1cnc(-c2ccc(F)c(F)c2F)cn1 | 0% | i | i | 11% | 3% | -4%
COc1ccc(CCNC(=O)Cn2c(=O)c3cccn3c3ccccc32)cc1OC | ? | . | . | . | 23µM* | .
COc1ccc(OCCn2nnc3sc4c(c3c2=O)CCC(C(C)(C)C)C4)cc1 (configuration not stated) | ? | i | i | . | ? | .
CC1CC(Nc2ccccc2)c2ccccc2N1C(=O)c1ccncc1 (configuration not stated) | 9.2µM* | i | i | -2% | 8.2µM* | -4%
COc1ccc(/C=C2\C(=O)NC(=O)c3ccccc32)cc1OC | 1.6µM* | i | i | 0% | 1.5µM* | 12%
O=S(=O)(NCc1ccc(F)cc1)c1ccc(-c2cnc(C3CC3)o2)cc1 | 18µM* | i | ? | ? | 10µM*! | ?

Assay outcomes deposited in PubChem by National Center for Advancing Translational Sciences (NCATS).
